From PubChem
Hits are enriched below; roughly 21% of the tested compounds scored in any of these assays.
IL1B secr inh: inflammasome signaling inhibition, IL-1 beta readout | actives 4.7% (n = 360,000) | THP-1 LPS/ATP IL-1B secretion, AlphaLISA, 16 h; stronger effect = lower value | AID 743279 | activity change, % at 57.5 µM; in the data active means activity change below about -50%; inconclusive means mostly about -30% to -49%
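Secreted IL-1B measured by AlphaLISA bead assay after 16 h compound exposure of THP-1 cells; compounds (final up to 57.5 uM) added 1 h before LPS (250 ng/mL) and ATP (1.25 mM) stimulation; lower signal means less secretion.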
TDP1 cell CPT: growth inhibition of DT40 Tdp1-/-;hTDP1 cells with camptothecin (screen for TDP1 inhibitors); Potency, µM (doses to about 46.2 µM), usual class: inhibitors; chicken DT40 Tdp1-/-;hTDP1 cells + 20 nM CPT, ATP luminescence, 48 h; actives 12% (n = 420,000); AID 686979; further: nearly all actives have a fitted effect of over 55% in size
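Chicken DT40 Tdp1-/- cells stably complemented with human TDP1 were seeded at 400 cells/well in medium containing 20 nM camptothecin, exposed to pin-transferred compounds, and grown at 37 °C for at least 48 hr. Viability was read as ATP luminescence.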
ClpP mod: qHTS Assay for Activators of ClpP; ATP-dependent Clp protease proteolytic subunit (Bacillus subtilis (strain 168)), P80244; purified B. subtilis ClpP, FRET peptide cleavage, 20 min; Potency, µM (top dose mostly 57.5 µM); actives 1.9% (n = 340,000); active means well fitted falling curve with a large enough effect; inconclusive means small, poorly fitted or top-dose-only effect; inactive means no such curve, though single readings can be large or run the other way; further: the source files actives as falling curves though it sought activators and does not explain the sign; nearly all actives have a fitted effect of over 65% in size
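Buffer: 100 mM Tris/HCl pH8, 100 mM KCl, 0.05% low protease BSA, 2.5% glycerol, 0.01% Tween-20. ClpP 10 microg/mL final; 20 min RT; delta FRET normalized to ADEP and DMSO controls.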
DT40 TDP1 no CPT: qHTS for Inhibitors of human tyrosyl-DNA phosphodiesterase 1 (TDP1): qHTS in cells in absence of CPT. Potency, µM (top dose mostly 46.2 µM), hits mostly inhibitors. DT40 Tdp1-/- hTDP1 cells, no CPT, ATP luminescence, 48 h. actives 15% (n = 420,000); further: nearly all actives have a fitted effect of over 55% in size
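DT40 Tdp1-/-;hTDP1 cells, no CPT (DMSO vehicle only), 400 cells/well; compounds pin-transferred; ≥48 hr, 37 °C; CellTiter-Glo 30 min RT dark, luminescence read.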
D3 antag: blocks the human D3 dopamine receptor | P35462 | D3R cells, DiscoveRx beta-arrestin luminescence, antagonist mode; stronger effect = lower value | max response, negative = inhibition, % | actives 2.5% (n = 360,000) | AID 652054; in the data active means max response below about -50%; inconclusive means no clear call, values can overlap the other calls
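Cells plated overnight at 1500 cells/well, then exposed to library compounds with dopamine controls for 90 minutes at 37 degrees C. DiscoveRx reagent added for 30–60 minutes at room temperature; luminescence read, quantitative HTS format.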
D3 ag: agonists of human D3 dopamine receptor | P35462 | D3R DiscoveRx beta-arrestin cells, luminescence, 90 min | max activation, % | actives 0.58% (n = 410,000); in the data active means max activation above about 30%
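Cells at 1500/well, incubated overnight, then treated with pinned compounds (dopamine as control) for 90 min at 37 degrees C. DiscoveRx reagent added for 30 - 60 minutes at room temperature; luminescence read.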
Large screens that a line does not name were inactive. Unless noted, the call rests on the fitted dose curve; in most records, active means well fitted inhibition curve with a large enough effect; inconclusive means small, poorly fitted or top-dose-only effect; inactive means flat fitted curve, though single readings scatter.

COc1ccccc1N1CCN(c2ccc(=O)n(CC(=O)Nc3cc(F)ccc3C)n2)CC1	TDP1 cell CPT 15µM, DT40 TDP1 no CPT 23µM (no result: IL1B secr inh, D3 antag)
COC(=O)[C@H]1C[C@@]2(O)CN(S(=O)(=O)c3ccc(C)cc3)C[C@@]2(OC(=O)NCc2ccco2)C[C@H]1C(=O)OC	none
CN(C)S(=O)(=O)N1CCC(Oc2ccc(C(=O)N3CCCCCCC3)cc2)CC1	TDP1 cell CPT 16µM, DT40 TDP1 no CPT 16µM
COc1ccccc1-c1nn2c(-c3cc(C)[nH]n3)nnc2s1	TDP1 cell CPT 8.9µM, DT40 TDP1 no CPT 7.9µM (no result: IL1B secr inh, D3 antag, D3 ag)
Cc1ccc(S(=O)(=O)N2C[C@H]3N(C(=O)OC(C)C)N(C(=O)OC(C)C)C[C@H](OC(=O)NCc4ccco4)[C@@]3(O)C2)cc1	TDP1 cell CPT inconclusive, DT40 TDP1 no CPT 23µM
O=C(CN(Cc1ccccc1)S(=O)(=O)c1ccc(F)cc1)NCc1ccncc1	none (no result: ClpP mod)
COC(=O)C1CSC(c2ccc(Cl)cc2)N1C(=O)c1ccccc1 (configuration not stated)	TDP1 cell CPT 21µM, DT40 TDP1 no CPT 18µM
CCn1c(C)c(C)c2cc(C(=O)Nc3cccc(Cl)c3)ccc21	IL1B secr inh inconclusive, TDP1 cell CPT inconclusive, ClpP mod inconclusive, DT40 TDP1 no CPT 18µM
CN1C(=O)c2ccccc2N(C)C1c1cccc(O)c1 (configuration not stated)	none (no result: ClpP mod)
COc1ccc(S(=O)(=O)NCCOc2ccccc2)cc1-n1cnnn1	IL1B secr inh -50 (no result: ClpP mod)
C=CCn1c(C)nnc1SCC(=O)c1[nH]c(C)c(C(C)=O)c1C	none
C/C(CCc1ccc2c(c1)OCO2)=N\NC(=O)c1ccc(C)cc1C	DT40 TDP1 no CPT 2.9µM (no result: ClpP mod)
COc1ccc(OC)c(CN2CCN(C(=O)c3cccc(S(=O)(=O)Nc4ccc(F)cc4)c3)CC2)c1	TDP1 cell CPT inconclusive, DT40 TDP1 no CPT inconclusive
Cc1cccc(N2CCN(C(=O)c3ccc4nc(N5CCC(C)CC5)sc4c3)CC2)c1C	TDP1 cell CPT 21µM, DT40 TDP1 no CPT 16µM (no result: IL1B secr inh, D3 antag)
CCc1ccc(-c2nc(SCC(=O)NCC3CCCO3)c(-c3ccc(F)cc3)[nH]2)cc1 (configuration not stated)	TDP1 cell CPT inconclusive, ClpP mod inconclusive, DT40 TDP1 no CPT 18µM (no result: IL1B secr inh, D3 antag)
CC(=O)O[C@@H]1[C@H](OC(=O)CC(C)C)c2c(ccc3ccc(=O)oc23)OC1(C)C	TDP1 cell CPT 26µM, DT40 TDP1 no CPT inconclusive
CN(CC(=O)Nc1ccc(F)c(F)c1F)C(=O)c1cc(S(=O)(=O)N(C)C)ccc1N1CCCC1	none
COc1ccccc1CCc1nnc(CCC(=O)N(C)Cc2cccc3cnccc23)o1	TDP1 cell CPT inconclusive, DT40 TDP1 no CPT 23µM (no result: ClpP mod)
CSc1ccc(CCNC(=O)c2cc3cc4cc(C)ccc4nc3s2)cc1	TDP1 cell CPT inconclusive, DT40 TDP1 no CPT inconclusive (no result: IL1B secr inh, D3 antag)
Cc1ccc(OCC(=O)Nc2ccc(S(=O)(=O)Nc3ccccn3)cc2)c(C)c1	TDP1 cell CPT inconclusive, ClpP mod inconclusive, DT40 TDP1 no CPT 18µM
O=C(Cc1ccccc1)NNc1c2ccccc2nc2ccccc12	TDP1 cell CPT 20.6µM, DT40 TDP1 no CPT inconclusive (no result: ClpP mod)
CSc1ccc(CN(C)CC(=O)Nc2ccccc2Br)cc1	TDP1 cell CPT 23.1µM, DT40 TDP1 no CPT inconclusive
COC(=O)C1CCN(C(=O)Nc2ccccc2)CC1	IL1B secr inh -105 (no result: ClpP mod)
CCc1ccccc1NS(=O)(=O)c1ccc2c(c1)CCN2C(=O)C1CC1	TDP1 cell CPT inconclusive, DT40 TDP1 no CPT inconclusive (no result: IL1B secr inh, D3 antag)
CCOC(=O)c1cccc(NC(=O)CCCn2c(=O)c3cccn3c3cccnc32)c1	TDP1 cell CPT inconclusive
COc1ccc(-n2ncc(N(C)n3cccc3)c(Cl)c2=O)cc1	TDP1 cell CPT inconclusive, DT40 TDP1 no CPT inconclusive
CC(=O)Nc1ccc(NC(=O)c2oc3cc(C)c(C)cc3c2C)cc1	IL1B secr inh -50.5
CCc1ccccc1NC(=O)c1nnn(Cc2ccc(Cl)cc2)c1N	TDP1 cell CPT inconclusive, DT40 TDP1 no CPT 13µM (no result: IL1B secr inh, D3 antag)
Cc1ccc(NC(=O)c2c(C)cc(C)nc2SCC(=O)Nc2ccc(Br)cc2)cc1	TDP1 cell CPT inconclusive, DT40 TDP1 no CPT inconclusive (no result: IL1B secr inh, D3 antag)
O=C(COc1ccc2c(c1)C(=O)CC1(CCCCC1)O2)NCc1ccccn1	TDP1 cell CPT inconclusive, ClpP mod 25µM, DT40 TDP1 no CPT inconclusive
CN(CC(=O)Nc1ccccc1Oc1ccccc1)Cc1ccccc1F	TDP1 cell CPT inconclusive, DT40 TDP1 no CPT inconclusive
Cc1ccc(N2C(=O)CC(N3CCN(C4CCc5ccccc5C4)CC3)C2=O)cc1 (configuration not stated)	DT40 TDP1 no CPT inconclusive, D3 antag -55
